In PubChem BioAssay AID1159580 (chemical genetic matrix, 2015):
Several values for one entry are separate records, joined by “and”; a condition that tells them apart may be missing. Equal entries are not always repeated. Hit rate of the full screen: of about 5,500 compounds, about 2,000 (36%) were called active. Roughly 18% stayed inconclusive and do not appear here. Rule as the data show it: active = normalized growth mostly below about 0.91 (no sharp cut-off); inconclusive = no clear call, values can overlap the other calls; inactive = mostly above about 0.92. The list shows a part of the results.

Assay: chemical genetic growth profiling, strain panel (AID 1159580);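 also: tested at 20 µM; growth read once vehicle control cultures reached saturation at 30 °C; 1 = growth at the plate median or of vehicle wells; lower values mean less growth of the strain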
Settings: growth OD

Measured: normalized growth

CO[C@@H]1C[C@H](O[C@H]2CC[C@]3(C)C4CC[C@]5(C)[C@@H](C6=CC(=O)OC6)CC[C@]5(O)[C@@H]4CC[C@]3(O)C2)O[C@H](C)[C@@H]1O (some centres not stated)
inactive: S. cerevisiae deletion strains, locus YBR021W, strain FUR4, active compounds read low 0.961 | S. cerevisiae deletion strains, locus YBR229C, strain ROT2, active compounds read low 1 | S. cerevisiae deletion strains, locus YCL029C, strain bik1, active compounds read low 1.02 | S. cerevisiae deletion strains, locus YDL035C, strain GPR1, active compounds read low 0.905 | S. cerevisiae deletion strains, locus YDL074C, strain BRE1, active compounds read low 0.987 | S. cerevisiae deletion strains, locus YDL101C, strain DUN1, active compounds read low 1.02 | S. cerevisiae deletion strains, locus YDL134C, strain PPH21, active compounds read low 1 | S. cerevisiae deletion strains, locus YDL185W, strain tfp1, active compounds read low 1.05 | S. cerevisiae deletion strains, locus YDR101C, strain arx1, active compounds read low 1.01 | S. cerevisiae deletion strains, locus YDR162C, strain NBP2, active compounds read low 0.881 | S. cerevisiae deletion strains, locus YDR318W, strain mcm21, active compounds read low 0.987 | S. cerevisiae deletion strains, locus YDR388W, active compounds read low 1 | S. cerevisiae deletion strains, locus YEL061C, strain CIN8, active compounds read low 1.01 | S. cerevisiae deletion strains, locus YER110C, active compounds read low 1.02 | S. cerevisiae deletion strains, locus YER155C, strain BEM2, active compounds read low 1.01 | S. cerevisiae deletion strains, locus YER167W, strain BCK2, active compounds read low 0.95 | S. cerevisiae deletion strains, locus YGL078C, strain dbp3, active compounds read low 0.96 | S. cerevisiae deletion strains, locus YGL086W, strain mad1, active compounds read low 0.935 | S. cerevisiae deletion strains, locus YGL248W, strain PDE1, active compounds read low 1.02 | S. cerevisiae deletion strains, locus YGR078C, strain PAC10, active compounds read low 0.926 | S. cerevisiae deletion strains, locus YGR252W, strain gcn5, active compounds read low 0.844 | S. cerevisiae deletion strains, locus YHR030C, strain SLT2, active compounds read low 1.02 and 1.05 | S. cerevisiae deletion strains, locus YHR079C, strain IRE1 (second series), active compounds read low 1.02 | S. cerevisiae deletion strains, locus YHR079C, strain IRE1, active compounds read low 1.07 | S. cerevisiae deletion strains, locus YHR094C, strain hxt1, active compounds read low 1.02 | S. cerevisiae deletion strains, locus YHR129C, strain ARP1, active compounds read low 1.01 | S. cerevisiae deletion strains, locus YIL066C, strain RNR3, active compounds read low 0.956 | S. cerevisiae deletion strains, locus YIL073C, strain SPO22, active compounds read low 1.04 | S. cerevisiae deletion strains, locus YIR030C, strain dcg1, active compounds read low 1.01 | S. cerevisiae deletion strains, locus YJL095W, strain BCK1, active compounds read low 1.03 and 1.05 | S. cerevisiae deletion strains, locus YJL134W, strain LCB3, active compounds read low 1.01 | S. cerevisiae deletion strains, locus YJL168C, strain set2, active compounds read low 1.02 | S. cerevisiae deletion strains, locus YJL187C, strain SWE1 (second series), active compounds read low 1.04 | S. cerevisiae deletion strains, locus YJR043C, strain POL32, active compounds read low 0.949 | S. cerevisiae deletion strains, locus YJR066W, strain TOR1, active compounds read low 0.987 | S. cerevisiae deletion strains, locus YJR075W, strain HOC1, active compounds read low 0.901 | S. cerevisiae deletion strains, locus YKL009W, strain mrt4, active compounds read low 0.917 | S. cerevisiae deletion strains, locus YKL068W, active compounds read low 0.996 | S. cerevisiae deletion strains, locus YLR039C, strain RIC1, active compounds read low 0.887 | S. cerevisiae deletion strains, locus YLR058C, strain SHM2, active compounds read low 1.01 | S. cerevisiae deletion strains, locus YLR102C, strain apc9, active compounds read low 1.03 | S. cerevisiae deletion strains, locus YLR113W, strain HOG1, active compounds read low 0.964 | S. cerevisiae deletion strains, locus YLR262C, strain YPT6, active compounds read low 0.879 | S. cerevisiae deletion strains, locus YLR268W, strain sec22, active compounds read low 0.95 | S. cerevisiae deletion strains, locus YLR330W, strain CHS5, active compounds read low 1.01 | S. cerevisiae deletion strains, locus YLR342W, strain FKS1 (second series), active compounds read low 0.953 | S. cerevisiae deletion strains, locus YLR371W, strain rom2, active compounds read low 1.05 | S. cerevisiae deletion strains, locus YML016C, strain PPZ1, active compounds read low 1 | S. cerevisiae deletion strains, locus YML032C, strain rad52, active compounds read low 0.988 | S. cerevisiae deletion strains, locus YML124C, strain tub3, active compounds read low 1.02 | S. cerevisiae deletion strains, locus YMR078C, strain ctf18, active compounds read low 1.02 | S. cerevisiae deletion strains, locus YMR263W, strain SAP30, active compounds read low 1.02 | S. cerevisiae deletion strains, locus YMR307W, strain GAS1, active compounds read low 0.815 | S. cerevisiae deletion strains, locus YNL067W, strain RPL9B, active compounds read low 0.99 | S. cerevisiae deletion strains, locus YNL128W, strain TEP1, active compounds read low 0.925 | S. cerevisiae deletion strains, locus YNL153C, strain GIM3, active compounds read low 1.03 | S. cerevisiae deletion strains, locus YNL183C, strain NPR1, active compounds read low 0.988 | S. cerevisiae deletion strains, locus YNL233W, strain BNI4, active compounds read low 0.941 | S. cerevisiae deletion strains, locus YNL250W, strain rad50, active compounds read low 0.964 | S. cerevisiae deletion strains, locus YNL271C, strain bni1, active compounds read low 0.999 | S. cerevisiae deletion strains, locus YNL298W, strain CLA4, active compounds read low 0.944 | S. cerevisiae deletion strains, locus YNL307C, strain MCK1, active compounds read low 1.02 | S. cerevisiae deletion strains, locus YNL322C, strain KRE1, active compounds read low 0.999 | S. cerevisiae deletion strains, locus YNR052C, strain pop2, active compounds read low 1.02 | S. cerevisiae deletion strains, locus YOL012C, strain htz1 2.27 | S. cerevisiae deletion strains, locus YOL147C, strain pex11, active compounds read low 1.02 | S. cerevisiae deletion strains, locus YOR061W, strain CKA2, active compounds read low 1.01 | S. cerevisiae deletion strains, locus YOR069W, strain VPS5, active compounds read low 1.01 | S. cerevisiae deletion strains, locus YOR136W, strain idh2, active compounds read low 0.983 | S. cerevisiae deletion strains, locus YOR144C, strain elg1, active compounds read low 1.01 | S. cerevisiae deletion strains, locus YOR231W, strain MKK1, active compounds read low 1.05 | S. cerevisiae deletion strains, locus YOR316C, strain cot1, active compounds read low 1.02 | S. cerevisiae deletion strains, locus YPL055C, strain LGE1, active compounds read low 0.877 | S. cerevisiae deletion strains, locus YPL256C, strain CLN2, active compounds read low 1.11 | S. cerevisiae deletion strains, locus YPR119W, strain clb2, active compounds read low 1.02 | S. cerevisiae deletion strains, locus YPR141C, strain kar3, active compounds read low 1.02 | S. cerevisiae deletion strains, locus YPR163C, strain tif3, active compounds read low 0.993 | S. cerevisiae deletion strains, locus YPR167C, strain met16, active compounds read low 0.934 | S. cerevisiae deletion strains, strain wtn01, active compounds read low 0.921
active: S. cerevisiae deletion strains, locus YAL013W, strain DEP1, active compounds read low 0.869 | S. cerevisiae deletion strains, locus YDL192W, strain arf1, active compounds read low 0.888 | S. cerevisiae deletion strains, locus YDR502C, strain sam2, active compounds read low 0.893 | S. cerevisiae deletion strains, locus YGR135W, strain pre9, active compounds read low 0.865 | S. cerevisiae deletion strains, locus YHR200W, strain rpn10, active compounds read low 0.92 | S. cerevisiae deletion strains, locus YIL125W, strain kgd1, active compounds read low 0.926 | S. cerevisiae deletion strains, locus YKL085W, strain MDH1 (second series), active compounds read low 0.897 | S. cerevisiae deletion strains, locus YKL085W, strain MDH1, active compounds read low 0.897 | S. cerevisiae deletion strains, locus YKR001C, strain vps1, active compounds read low 0.76 | S. cerevisiae deletion strains, locus YLR418C, strain cdc73, active compounds read low 0.651 | S. cerevisiae deletion strains, locus YMR223W, strain ubp8, active compounds read low 0.889 | S. cerevisiae deletion strains, locus YOR184W, strain ser1, active compounds read low 0.606 | S. cerevisiae strains, strain wild type, active compounds read low 0.899
